# Screens from PubChem.
# 14-3-3 Bad inh: disrupts binding of bovine 14-3-3 zeta to phospho-Bad peptide. P63103. inhibition, % at 21.7 µM. actives 0.71% (n = 220,000). TR-FRET 14-3-3zeta/Dy647-pBad peptide displacement, 1 h;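 active = inhibition above about 70%, limit read from the data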;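 note: 0% = full 14-3-3 plus peptide FRET controls and 100% = background without 14-3-3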
# Hck-Nef inh: inhibitors of human Hck kinase activated by Nef; P08631; Recombinant Hck-YEEI plus Nef, Z-Lyte FRET kinase assay; inhibition, % at 20 µM; actives 0.68% (n = 220,000);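 active = Hck-Nef kinase inhibition above about 50%, limit read from the data; inactive = inhibition below that limit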;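 note: 0% = DMSO with Hck plus Nef and 100% = Hck alone without Nef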
# Mcl1-Bid inh: Mcl-1/Bid interaction inhibition; Q07820; TR-FRET Mcl-1/Bid-Dy647 peptide binding, 1536-well; inhibition, % at 21.7 µM; actives 0.97% (n = 220,000); AID 1021;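 active = compounds that cut the binding signal by more than half at the single screening dose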;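 note: His-tagged Mcl-1 with europium anti-His antibody binding Bid BH3 peptide; 0% = Mcl-1 plus peptide wells and 100% = peptide-only wells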
# Mcl1-Noxa inh: Mcl-1/Noxa interaction inhibition | inhibition, % at 21.7 µM | TR-FRET Mcl-1/Noxa peptide binding, 2 h | Q07820 | actives 1.5% (n = 220,000);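 active = compounds that cut the protein-peptide binding signal by more than 50% relative to plate controls in a single-dose test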;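 note: His-tagged Mcl-1 with rhodamine Noxa BH3 peptide and terbium anti-His antibody; 0% = Mcl-1 plus Noxa peptide wells and 100% = peptide-only wells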
# Mcl-1 Bim block: disrupts Bim peptide binding to human Mcl-1; Q07820; actives 0.1% (n = 190,000); inhibition, % at 10 µM; AID 1009; Bead-based flow cytometry, Bim peptide-Mcl-1 binding; in the data active = inhibition above about 40%;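 note: 0% = no compound tracer wells and 100% = peptide blocker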
# eIF4E 4G PPI: inhibitors of eIF4E and eIF4G interaction in translation initiation. P63073+Q04637. TR-FRET eIF4E-eIF4GI(517-606) binding, 2 h. inhibition, % at 21.7 µM. actives 0.37% (n = 220,000). AID 782;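 active = inhibition above about 30%, limit read from the data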;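 note: 0% = full FRET control wells and 100% = background wells lacking eIF4GI fragment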
# Target sequence (P63073 whole entry, looked up, the tested form may be a part): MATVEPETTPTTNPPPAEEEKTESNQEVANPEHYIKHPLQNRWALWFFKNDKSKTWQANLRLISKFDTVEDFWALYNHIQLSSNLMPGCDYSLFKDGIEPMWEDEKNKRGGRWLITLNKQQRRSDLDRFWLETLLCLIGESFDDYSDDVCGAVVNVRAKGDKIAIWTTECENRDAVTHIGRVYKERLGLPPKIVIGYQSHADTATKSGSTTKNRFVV
# Target sequence (Q04637 whole entry, looked up, the tested form may be a part): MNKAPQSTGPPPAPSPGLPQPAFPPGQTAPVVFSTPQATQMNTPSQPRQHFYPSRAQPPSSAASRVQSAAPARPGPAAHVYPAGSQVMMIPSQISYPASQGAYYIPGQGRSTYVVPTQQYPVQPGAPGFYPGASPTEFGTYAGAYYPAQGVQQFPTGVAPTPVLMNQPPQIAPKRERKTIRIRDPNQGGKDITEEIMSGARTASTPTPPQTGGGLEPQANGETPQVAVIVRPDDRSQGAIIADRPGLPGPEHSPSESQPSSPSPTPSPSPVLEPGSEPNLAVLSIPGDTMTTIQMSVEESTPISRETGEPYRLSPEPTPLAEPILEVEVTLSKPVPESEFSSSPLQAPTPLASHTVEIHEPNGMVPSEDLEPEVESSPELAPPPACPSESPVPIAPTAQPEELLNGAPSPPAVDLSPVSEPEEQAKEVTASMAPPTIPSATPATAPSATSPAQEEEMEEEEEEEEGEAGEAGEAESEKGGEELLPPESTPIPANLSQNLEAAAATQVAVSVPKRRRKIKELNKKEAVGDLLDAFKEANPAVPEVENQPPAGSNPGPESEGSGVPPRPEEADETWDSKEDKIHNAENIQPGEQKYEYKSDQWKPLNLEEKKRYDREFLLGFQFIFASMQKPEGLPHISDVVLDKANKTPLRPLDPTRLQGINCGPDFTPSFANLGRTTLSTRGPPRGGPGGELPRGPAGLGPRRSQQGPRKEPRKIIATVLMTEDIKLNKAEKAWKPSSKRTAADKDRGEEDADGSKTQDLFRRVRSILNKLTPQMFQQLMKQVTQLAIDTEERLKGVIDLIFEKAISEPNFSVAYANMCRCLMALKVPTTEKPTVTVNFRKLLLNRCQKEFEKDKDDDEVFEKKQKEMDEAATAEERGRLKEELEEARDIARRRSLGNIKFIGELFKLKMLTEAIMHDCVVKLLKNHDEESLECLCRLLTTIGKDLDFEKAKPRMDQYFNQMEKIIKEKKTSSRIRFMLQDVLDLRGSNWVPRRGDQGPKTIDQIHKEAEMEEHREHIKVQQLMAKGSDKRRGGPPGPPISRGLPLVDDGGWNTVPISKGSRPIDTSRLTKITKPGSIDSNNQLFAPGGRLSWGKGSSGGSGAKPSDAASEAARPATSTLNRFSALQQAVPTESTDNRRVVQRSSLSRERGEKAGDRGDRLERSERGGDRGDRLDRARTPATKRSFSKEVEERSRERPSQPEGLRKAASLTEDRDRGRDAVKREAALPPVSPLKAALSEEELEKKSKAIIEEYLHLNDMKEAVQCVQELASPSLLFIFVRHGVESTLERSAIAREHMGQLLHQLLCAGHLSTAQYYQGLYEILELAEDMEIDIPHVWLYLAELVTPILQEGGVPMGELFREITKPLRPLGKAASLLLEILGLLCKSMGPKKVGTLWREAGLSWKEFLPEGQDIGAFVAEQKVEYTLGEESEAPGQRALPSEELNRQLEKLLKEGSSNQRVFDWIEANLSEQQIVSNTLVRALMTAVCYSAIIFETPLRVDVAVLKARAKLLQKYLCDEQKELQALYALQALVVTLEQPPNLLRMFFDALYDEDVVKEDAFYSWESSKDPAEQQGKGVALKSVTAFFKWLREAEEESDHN
# Numbers without * were called inactive; / = not tested or not shown; [ ] = remark or other dose. Compounds with a hit are over-represented: about 3.5% of the library has one in this group of screens.
SMILES,14-3-3 Bad inh,Hck-Nef inh,Mcl1-Bid inh,Mcl1-Noxa inh,Mcl-1 Bim block,eIF4E 4G PPI
O=C(N/N=C/c1ccc(O)cc1)c1nc(-c2ccccc2)n(-c2ccccc2)n1,-20,0,-14,-6,0,-2
O=C(CCS(=O)(=O)c1ccccc1)Nc1ccccc1-c1nc2ccccc2s1,0,2,75*,21,-4,3
N=C1/C(=C/c2cccn2-c2ccc([N+](=O)[O-])cc2)C(=O)N=C2SC=CN12,11,13,-63,61*,-7,1
O=C(Nc1ccccc1)N1CCN(Cc2ccc3c(c2)OCO3)CC1,60,2,58*,-7,-2,4
COc1cc(NC(=O)COC(=O)CSc2cc(C)ccc2C)c(C)cc1[N+](=O)[O-],9,0,21,28,-3,-3
Cc1cc(NC(=O)CCN2C(=O)/C(=C\c3ccccc3)SC2=S)no1,-4,13,-5,71*,/,6
COc1ccc(/C=N/NC(=O)c2ccc(C)cc2)cc1CN1CCN(c2ccc(F)cc2)CC1,1,2,-53,12,-1,-8
CCCCOC(=O)Nc1nnc(SCCOc2ccc(C)cc2)s1,5,2,-23,2,-2,44*[fluorescence artefact?]
CCCOc1ccc(C(=O)ON=C2CCN(C)CC2)cc1,-7,23,-9,14,-4,0
Fc1ccc(COc2ccc(Br)cc2CNCc2ccncc2)cc1,84*,3,37,13,-3,9
CNC(=O)CN(C1CCCCC1)S(=O)(=O)c1ccc(OC)c(Cl)c1,24,0,98*,-9,0,-14
COc1cc2ncnc(NCc3cccc(Cl)c3)c2cc1OC,-2,65*,13,8,-5,3
NC(=O)CC1C(=O)N(c2ccc(F)cc2)C(=O)N1NC(=O)CCc1ccccc1 (stereo not drawn),0,-4,-10,11,-3,-3
CCC(C)n1c(=N)c(C#N)cc2c(=O)n3ccccc3nc21 (stereo not drawn),1,29,-11,18,-16,1
CCCCCc1ccc(OCCOCCn2c[n+](C)c3ccccc32)c(CCCCC)c1,91*,40,11,21,-4,21
CCC1CCC(C(=O)NNC(=O)c2cc(-c3ccco3)[nH]n2)CC1 (stereo not drawn),-3,7,-55,20,0,0
CCN(CC)c1ccc(/C=N/N2CCOCC2)cc1,0,2,-43,23,0,17
Cc1ccc(C(=O)ONc2ccc(N=NC(=O)c3ccccc3O)cc2)cc1,26,34,102*,81*,3,-47
COc1ccc(CCNC(=O)c2ccccc2SC)cc1,-1,19,-18,-9,5,7
Nc1ccccc1C(=O)NCc1ccc(Cl)cc1,-3,-7,-4,-7,-1,2
Cc1ccccc1SCCNC(=O)CCc1ccccc1,5,-12,3,24,-2,-6
O=S(=O)(CC(c1ccccc1)N1CCCCC1)c1ccc(Cl)cc1 (stereo not drawn),4,1,-9,-7,/,2
NS(=O)(=O)c1ccc(CCNc2ncnc3c2c(-c2ccccc2)cn3-c2ccc(F)cc2)cc1,0,1,-10,-3,-5,-3
Fc1ccccc1COc1ccc(Br)cc1CNCc1ccncc1,80*,4,20,20,-1,2
COCCn1nnnc1C(c1ccc2ncccc2c1)N1CCN(c2ccccc2F)CC1 (stereo not drawn),76*,1,33,29,3,2
SMILES,14-3-3 Bad inh,Hck-Nef inh,Mcl1-Bid inh,Mcl1-Noxa inh,Mcl-1 Bim block,eIF4E 4G PPI
COc1ccc(-c2ccnc3nc(N4CCOCC4)nn23)cc1,-6,2,-12,-13,7,21
Cc1ccc(Nc2nc(=O)c3cccnc3s2)c(Br)c1,-9,4,-25,17,/,11
COc1ccc2oc(-c3ccc(NC(=O)c4ccc(N5CCOCC5)c([N+](=O)[O-])c4)cc3)nc2c1,17,4,-11,55*,6,-2
O=Cc1cn(-c2ccccc2)nc1-c1cc2c(ccc3ccccc32)oc1=O,59,24,27,8,-123,-36
CCN1/C(=C/c2cc[n+](C)cc2)C=Cc2cc(C)ccc21,-19,4,-57,56*,-1,8
O=C(CNC(=O)C(c1ccccc1)c1ccccc1)OCC(=O)c1cccs1,-16,5,-11,11,-2,6
C=CCn1c(=S)[nH]c2nc3c(cc2c1=O)CCCC3,-9,0,-32,6,-1,7
CN(/N=C/c1ccncc1)C1=NS(=O)(=O)c2ccccc21,79*,2,4,11,26,0
CCOC1=C/C(=C/c2c(N)n3oc(C)cc3nc2=O)C=CC1=O,-8,4,-42,24,1,4
Cc1nc2c(C)cccc2cc1C(=O)N/N=C/c1ccc(C(=O)O)cc1,87*,22,-20,-6,1,-3
CN(C)c1ccnc2sc(C(=O)c3ccc(Br)cc3)c(N)c12,-1,20,-20,8,-2,4
Cc1ccc(-c2ccc(CCC(=O)O)n2NC(=O)c2cccs2)cc1,-13,9,-40,-6,49*,-11
CCCN(Cc1ccccc1)C(=S)NC(=O)c1ccccc1[N+](=O)[O-],-9,19,-37,14,-1,-3
O=C(c1ccc2ccccc2c1)N1CCN(c2ccc([N+](=O)[O-])c(N3CCOCC3)c2)CC1,1,-1,-7,12,-2,-5
COCCn1c(N)c(C(=S)NC(=O)c2cccs2)c(=O)[nH]c1=O,7,-15,-6,70*,/,-4
CSc1ccccc1NC(=O)CN(C)CC(=O)Nc1ccc(N2CCOCC2)cc1,0,18,-23,3,48*,1
CCCSc1nc(C)nc2c1c(=O)n(C)c(=O)n2C,10,0,88*,-4,-1,5
NS(=O)(=O)c1ccc(NC(=O)C(Sc2ccccc2)c2ccccc2)cc1 (stereo not drawn),2,-1,3,3,6,-1
Cc1ccc2nc(-c3ccc(NC(=O)CSc4nccc(=O)[nH]4)cc3)sc2c1,-2,-8,19,24,-1,-6
Clc1ccc2c(N/N=C/c3cccnc3)ccnc2c1,-7,27,-29,34,2,-2
O=C(CSc1nc2ccc(Cl)cc2[nH]1)N1CCN(C(=O)c2ccco2)CC1,4,2,-9,57*,21,-2
CCN(C(=O)COC(=O)c1cc(-c2ccc(C)o2)nc2ccccc12)C1CCS(=O)(=O)C1 (stereo not drawn),5,-34,21,68*,-1,3
CCN1CCN(c2cc3c(nn2)Oc2ccccc2N3C)CC1,5,7,2,36,0,-1
